# Assay results as given in the supplement of paper PMC10849652.
# The full data set covers some 7,900 targets. This sample favours those with a hit. About 0.6% of all pairs of compound and target were hits. Values without a mark were called inactive.
# Columns and labels:
# Experiment in all cases: log2 fold change, soluble protein after heating vs DMSO (PISA); higher = thermal stabilisation; K562 cells, 10 uM, 30 min; active = over 0.2 and 3.5 SD of the protein, either way, in both replicates (recomputed)
# [1] = compound: CCCc1cc(C)[nH]c(=O)c1CNC(=O)c1cc(-c2ccnc(N3CCN(C)CC3)c2)cc2c1cnn2C(C)C
# How it was run: (§1)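 K562 cells at 2×10^6 cells/mL were given 10 μM compound for 30 min. Aliquots then went through 3 min of heating across 48°C-58°C, were pooled, and were extracted in PBS with 0.5% NP-40 at 4°C, and the supernatant after 21,000xg for 90 min was quantified by TMTpro 16plex LC-MS/MS with channel sums equalised. Thermal stability relative to control samples, from duplicates, is given as log2 fold change.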
# [2] = compound: CCn1cc(-c2ccnc3[nH]c(-c4cccc(CN(C)C)c4)cc23)c(-c2ccc(NC(=O)N(C)C)cc2)n1
# How it was run: as §1
# [3] = compound: CN1CCC(CNc2ccc3ncc(-c4cccc(OC(F)(F)F)c4)n3n2)CC1
# How it was run: as §1
# [4] = compound: CC1=C(C=C(C=C1)NC(=O)C2=CC(=CC=C2)N(C)C)NC(=O)C3=CC=C(C=C3)O
# How it was run: as §1
# [5] = compound: CC1=NC(=CC=C1)C2=C(N=C(N2)C(C)(C)C)C3=CC4=NC=CN=C4C=C3
# How it was run: as §1
# givinostat = compound: CCN(CC)Cc1ccc2cc(COC(=O)Nc3ccc(C(=O)NO)cc3)ccc2c1 [givinostat]
# How it was run: as §1
# barasertib = compound: CCN(CCCOc1ccc2c(Nc3cc(CC(=O)Nc4cccc(F)c4)[nH]n3)ncnc2c1)CCOP(=O)(O)O [barasertib]
# How it was run: as §1
# [6] = compound: CC[C@@H]1C(=O)N(C)c2cnc(Nc3ccc(C(=O)NC4CCN(C)CC4)cc3OC)nc2N1C1CCCC1
# How it was run: as §1
# [7] = compound: CCn1c(C(=O)N(C2CC2)C2CC2)cc2c3c(ncn3C)c(Nc3cc(C)n(C)n3)nc21
# How it was run: as §1
# rosiglitazone = compound: CN(CCOC1=CC=C(C=C1)C[C@H]2C(=O)NC(=O)S2)C3=CC=CC=N3 (racemic) [rosiglitazone]
# How it was run: as §1
# [8] = compound: CC1=CC=C(C=C1)SC2=C3C=C(SC3=CN=C2)C(=O)N
# How it was run: as §1
# vemurafenib = compound: CCCS(=O)(=O)Nc1ccc(F)c(C(=O)c2c[nH]c3ncc(-c4ccc(Cl)cc4)cc23)c1F [vemurafenib]
# How it was run: as §1
# [9] = compound: CCCS(=O)(=O)Nc1ccc(F)c(C(=O)c2c[nH]c3ncc(Cl)cc23)c1F
# How it was run: as §1
# volasertib = compound: CC[C@@H]1C(=O)N(C)c2cnc(Nc3ccc(C(=O)N[C@H]4CC[C@H](N5CCN(CC6CC6)CC5)CC4)cc3OC)nc2N1C(C)C [volasertib]
# How it was run: as §1
# [10] = compound: CN(C)CC(=O)Nc1ccc2[nH]c(=O)c3ccccc3c2c1
# How it was run: as §1
# [11] = compound: CN1C2=C(C3=C1C(=O)N(N=C3)CC4=CC(=CC=C4)N)SC(=C2)S(=O)C
# How it was run: as §1
# [12] = compound: CC1=C(C=C(C=C1)NC(=O)C2=CC(=CC=C2)C(C)(C)C#N)NC3=CC4=C(C=C3)N=CN(C4=O)C
# How it was run: as §1
# Nexturastat A = compound: CCCCN(Cc1ccc(C(=O)NO)cc1)C(=O)Nc1ccccc1 [Nexturastat A]
# How it was run: as §1
# [13] = compound: CC[C@H](C)N1C=C(C2=C(C=C(C=C21)C3=CN=C(C=C3)N4CCNCC4)C(=O)NCC5=C(C=C(NC5=O)C)C)C
# How it was run: as §1
# epoxomicin = compound: CC[C@H](C)[C@@H](C(=O)N[C@@H]([C@@H](C)O)C(=O)N[C@@H](CC(C)C)C(=O)[C@]1(CO1)C)NC(=O)[C@H]([C@@H](C)CC)N(C)C(=O)C [epoxomicin]
# How it was run: as §1
# UniProt O94913, sequence (O94913 whole entry, looked up): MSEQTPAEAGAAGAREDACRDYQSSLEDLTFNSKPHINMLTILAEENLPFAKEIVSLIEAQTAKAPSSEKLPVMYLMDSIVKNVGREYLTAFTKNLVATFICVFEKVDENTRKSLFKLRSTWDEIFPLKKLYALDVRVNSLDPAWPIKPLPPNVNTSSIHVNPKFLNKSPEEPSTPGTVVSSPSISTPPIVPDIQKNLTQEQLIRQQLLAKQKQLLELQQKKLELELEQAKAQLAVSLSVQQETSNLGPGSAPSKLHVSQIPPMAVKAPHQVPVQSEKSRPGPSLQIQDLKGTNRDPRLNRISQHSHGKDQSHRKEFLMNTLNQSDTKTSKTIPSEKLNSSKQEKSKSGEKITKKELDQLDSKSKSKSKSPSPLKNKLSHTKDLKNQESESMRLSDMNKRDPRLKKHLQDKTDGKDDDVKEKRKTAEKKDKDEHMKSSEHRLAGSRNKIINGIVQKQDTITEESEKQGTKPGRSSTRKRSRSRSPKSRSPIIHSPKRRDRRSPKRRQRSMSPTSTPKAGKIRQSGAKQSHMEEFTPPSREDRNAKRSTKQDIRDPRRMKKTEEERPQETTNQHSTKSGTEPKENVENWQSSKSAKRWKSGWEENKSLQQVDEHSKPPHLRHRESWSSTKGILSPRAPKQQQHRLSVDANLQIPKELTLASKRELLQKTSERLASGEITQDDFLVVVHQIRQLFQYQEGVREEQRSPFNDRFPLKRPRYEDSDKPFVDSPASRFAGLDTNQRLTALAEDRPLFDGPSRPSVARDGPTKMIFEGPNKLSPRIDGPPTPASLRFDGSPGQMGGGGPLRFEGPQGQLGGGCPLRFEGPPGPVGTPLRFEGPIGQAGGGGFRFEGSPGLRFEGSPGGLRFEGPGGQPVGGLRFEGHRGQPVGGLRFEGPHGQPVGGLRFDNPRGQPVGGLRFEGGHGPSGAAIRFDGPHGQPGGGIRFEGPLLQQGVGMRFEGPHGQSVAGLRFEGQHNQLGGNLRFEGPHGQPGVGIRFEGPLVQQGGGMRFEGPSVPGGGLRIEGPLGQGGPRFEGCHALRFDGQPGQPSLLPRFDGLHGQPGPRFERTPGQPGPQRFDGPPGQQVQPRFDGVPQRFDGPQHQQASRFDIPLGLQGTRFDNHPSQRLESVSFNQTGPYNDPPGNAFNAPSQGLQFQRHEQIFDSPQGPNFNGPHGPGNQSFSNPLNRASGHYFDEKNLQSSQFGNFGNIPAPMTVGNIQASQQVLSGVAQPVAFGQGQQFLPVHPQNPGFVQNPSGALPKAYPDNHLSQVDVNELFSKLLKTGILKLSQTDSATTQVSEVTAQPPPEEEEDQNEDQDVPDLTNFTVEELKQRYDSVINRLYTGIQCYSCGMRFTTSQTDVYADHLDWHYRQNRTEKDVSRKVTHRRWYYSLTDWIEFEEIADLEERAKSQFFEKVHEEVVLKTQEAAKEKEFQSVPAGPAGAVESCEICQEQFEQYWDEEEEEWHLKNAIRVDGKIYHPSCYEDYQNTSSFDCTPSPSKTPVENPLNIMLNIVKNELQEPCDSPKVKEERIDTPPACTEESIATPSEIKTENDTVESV
# UniProt P11309, sequence (P11309 whole entry, looked up): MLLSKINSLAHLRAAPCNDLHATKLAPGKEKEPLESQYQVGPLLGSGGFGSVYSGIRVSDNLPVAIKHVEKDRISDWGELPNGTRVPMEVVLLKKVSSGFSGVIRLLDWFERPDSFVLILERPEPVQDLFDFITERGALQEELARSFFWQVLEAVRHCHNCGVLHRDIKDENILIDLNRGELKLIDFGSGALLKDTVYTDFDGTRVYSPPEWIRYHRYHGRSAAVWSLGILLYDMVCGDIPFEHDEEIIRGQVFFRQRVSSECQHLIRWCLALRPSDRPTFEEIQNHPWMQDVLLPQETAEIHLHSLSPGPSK
# UniProt O43924, sequence (O43924 whole entry, looked up): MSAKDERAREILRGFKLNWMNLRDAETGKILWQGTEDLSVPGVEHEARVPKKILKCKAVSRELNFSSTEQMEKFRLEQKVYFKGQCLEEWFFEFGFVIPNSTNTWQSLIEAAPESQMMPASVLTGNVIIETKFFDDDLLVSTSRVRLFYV
# UniProt Q8N2W9, sequence (Q8N2W9 whole entry, looked up): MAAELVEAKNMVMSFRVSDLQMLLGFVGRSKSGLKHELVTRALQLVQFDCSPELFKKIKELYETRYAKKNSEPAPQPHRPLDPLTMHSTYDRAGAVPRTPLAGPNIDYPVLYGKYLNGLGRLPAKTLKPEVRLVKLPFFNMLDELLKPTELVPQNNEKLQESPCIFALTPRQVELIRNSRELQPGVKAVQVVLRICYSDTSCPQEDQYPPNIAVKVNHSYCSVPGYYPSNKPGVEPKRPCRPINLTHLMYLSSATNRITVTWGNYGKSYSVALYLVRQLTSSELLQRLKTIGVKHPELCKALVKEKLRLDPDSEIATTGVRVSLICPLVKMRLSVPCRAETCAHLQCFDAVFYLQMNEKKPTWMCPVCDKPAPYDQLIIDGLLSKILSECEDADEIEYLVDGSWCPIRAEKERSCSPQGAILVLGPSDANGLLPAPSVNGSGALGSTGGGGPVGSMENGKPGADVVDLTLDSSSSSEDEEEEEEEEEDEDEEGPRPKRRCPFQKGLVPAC
# UniProt Q9UHX1, sequence (Q9UHX1 whole entry, looked up): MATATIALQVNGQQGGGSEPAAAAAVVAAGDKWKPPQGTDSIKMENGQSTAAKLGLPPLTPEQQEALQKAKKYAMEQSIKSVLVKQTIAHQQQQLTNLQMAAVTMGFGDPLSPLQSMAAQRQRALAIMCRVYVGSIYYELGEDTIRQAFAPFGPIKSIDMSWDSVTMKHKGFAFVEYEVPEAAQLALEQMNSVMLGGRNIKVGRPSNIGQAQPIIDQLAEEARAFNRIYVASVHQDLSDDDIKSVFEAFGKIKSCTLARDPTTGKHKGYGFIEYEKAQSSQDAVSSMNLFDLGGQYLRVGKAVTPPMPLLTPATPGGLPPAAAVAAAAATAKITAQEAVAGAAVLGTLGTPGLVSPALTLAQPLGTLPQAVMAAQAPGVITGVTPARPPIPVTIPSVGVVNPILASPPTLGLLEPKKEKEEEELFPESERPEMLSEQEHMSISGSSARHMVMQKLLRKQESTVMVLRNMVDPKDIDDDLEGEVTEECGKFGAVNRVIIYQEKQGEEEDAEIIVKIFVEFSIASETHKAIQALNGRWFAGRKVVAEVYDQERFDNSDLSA
# UniProt P51817, sequence (P51817 whole entry, looked up): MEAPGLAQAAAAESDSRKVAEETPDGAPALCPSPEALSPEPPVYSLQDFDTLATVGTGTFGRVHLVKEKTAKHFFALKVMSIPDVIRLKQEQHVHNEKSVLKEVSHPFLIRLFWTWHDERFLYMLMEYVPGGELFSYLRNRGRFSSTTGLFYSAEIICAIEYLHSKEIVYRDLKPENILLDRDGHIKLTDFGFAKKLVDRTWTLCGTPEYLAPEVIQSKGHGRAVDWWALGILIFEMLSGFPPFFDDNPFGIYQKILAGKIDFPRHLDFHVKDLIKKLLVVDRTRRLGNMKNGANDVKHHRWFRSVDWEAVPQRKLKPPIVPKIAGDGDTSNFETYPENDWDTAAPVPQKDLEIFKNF
# UniProt Q9NUJ7, sequence (Q9NUJ7 whole entry, looked up): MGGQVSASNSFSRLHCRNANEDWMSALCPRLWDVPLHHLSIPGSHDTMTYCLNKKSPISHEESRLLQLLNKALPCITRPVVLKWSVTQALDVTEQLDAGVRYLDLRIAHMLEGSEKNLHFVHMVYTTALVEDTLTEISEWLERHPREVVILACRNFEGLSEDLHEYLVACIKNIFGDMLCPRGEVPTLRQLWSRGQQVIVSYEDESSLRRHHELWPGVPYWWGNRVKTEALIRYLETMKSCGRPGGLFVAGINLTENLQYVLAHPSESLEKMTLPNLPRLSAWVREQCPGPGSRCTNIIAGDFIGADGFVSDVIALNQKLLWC
# UniProt Q68D20, sequence (Q68D20 whole entry, looked up): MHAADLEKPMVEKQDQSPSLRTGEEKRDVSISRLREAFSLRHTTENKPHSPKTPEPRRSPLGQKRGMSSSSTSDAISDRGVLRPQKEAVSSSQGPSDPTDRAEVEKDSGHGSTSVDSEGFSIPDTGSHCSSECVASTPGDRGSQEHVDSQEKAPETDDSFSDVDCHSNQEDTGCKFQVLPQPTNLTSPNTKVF
# UniProt O60237, sequence (O60237 whole entry, looked up): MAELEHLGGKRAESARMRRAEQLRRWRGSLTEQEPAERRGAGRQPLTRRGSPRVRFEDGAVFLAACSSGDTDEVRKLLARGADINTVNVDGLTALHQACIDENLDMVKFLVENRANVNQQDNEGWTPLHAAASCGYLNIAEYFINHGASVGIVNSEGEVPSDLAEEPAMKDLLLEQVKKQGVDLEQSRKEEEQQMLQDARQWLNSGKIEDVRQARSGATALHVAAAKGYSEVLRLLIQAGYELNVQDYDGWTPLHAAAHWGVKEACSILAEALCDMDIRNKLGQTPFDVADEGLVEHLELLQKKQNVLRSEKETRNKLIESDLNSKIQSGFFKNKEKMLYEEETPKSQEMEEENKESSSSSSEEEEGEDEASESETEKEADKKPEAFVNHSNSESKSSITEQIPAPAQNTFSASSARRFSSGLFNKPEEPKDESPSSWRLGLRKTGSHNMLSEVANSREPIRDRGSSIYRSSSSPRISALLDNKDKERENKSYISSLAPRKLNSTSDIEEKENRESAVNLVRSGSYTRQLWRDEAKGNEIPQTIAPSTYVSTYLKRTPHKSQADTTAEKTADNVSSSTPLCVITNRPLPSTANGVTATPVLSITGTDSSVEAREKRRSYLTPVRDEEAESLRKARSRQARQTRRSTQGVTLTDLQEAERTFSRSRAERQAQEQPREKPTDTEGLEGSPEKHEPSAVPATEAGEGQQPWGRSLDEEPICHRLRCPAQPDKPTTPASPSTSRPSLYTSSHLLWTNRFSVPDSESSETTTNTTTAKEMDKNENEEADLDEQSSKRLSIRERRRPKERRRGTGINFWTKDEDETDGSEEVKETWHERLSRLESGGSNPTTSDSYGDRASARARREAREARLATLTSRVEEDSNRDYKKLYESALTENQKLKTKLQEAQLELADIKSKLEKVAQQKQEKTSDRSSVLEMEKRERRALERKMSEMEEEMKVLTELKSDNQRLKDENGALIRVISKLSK
target,measurement,setting,value
PIM1 isoform 2 (UniProt P11309),log2 fold change,[1],-0.566
same,log2 fold change,[2],-0.068
same,log2 fold change,[3],2.26 (active)
PPP2R5C isoform 2 (UniProt Q13362),log2 fold change,[4],-0.047
same,log2 fold change,[5],0.022
same,log2 fold change,[1],-0.016
same,log2 fold change,givinostat,0.048
same,log2 fold change,barasertib,0.055
same,log2 fold change,[6],-0.209
same,log2 fold change,[7],-0.099
same,log2 fold change,rosiglitazone,0.009
PUF60 isoform 2 (UniProt Q9UHX1),log2 fold change,[4],0.04
same,log2 fold change,[8],0.199
same,log2 fold change,vemurafenib,0.135
same,log2 fold change,[9],0.35
same,log2 fold change,[1],0.123
same,log2 fold change,barasertib,0.095
same,log2 fold change,volasertib,-0.372
same,log2 fold change,[10],0.067
same,log2 fold change,rosiglitazone,-0.011
same,log2 fold change,[11],-0.259
PDE6D (UniProt O43924),log2 fold change,[12],-0.081
same,log2 fold change,[5],-0.117
same,log2 fold change,Nexturastat A,0.15
same,log2 fold change,vemurafenib,-0.022
same,log2 fold change,[1],-0.028
same,log2 fold change,givinostat,-0.052
same,log2 fold change,barasertib,0.002
same,log2 fold change,[13],-0.179
same,log2 fold change,epoxomicin,0.105
same,log2 fold change,[7],0.26
same,log2 fold change,[2],-0.29
same,log2 fold change,[10],0.05
same,log2 fold change,rosiglitazone,-0.054
same,log2 fold change,[11],-0.096
same,log2 fold change,[3],0.061
PPP1R12B isoform 6 (UniProt O60237),log2 fold change,givinostat,0.252
same,log2 fold change,barasertib,0.108
same,log2 fold change,[13],0.088
same,log2 fold change,[7],-0.11
same,log2 fold change,rosiglitazone,0.006
PCNX1 (UniProt Q96RV3),log2 fold change,[8],-0.373
same,log2 fold change,Nexturastat A,0.106
same,log2 fold change,vemurafenib,0.025
same,log2 fold change,[9],-0.58 (active)
same,log2 fold change,[1],-0.035
same,log2 fold change,barasertib,0.026
same,log2 fold change,[6],0.331
same,log2 fold change,volasertib,0.132
same,log2 fold change,[13],-0.004
same,log2 fold change,epoxomicin,-0.017
same,log2 fold change,[10],-0.064
same,log2 fold change,rosiglitazone,0.028
PUM1 (UniProt Q14671),log2 fold change,[5],-0.028
same,log2 fold change,givinostat,0.08
same,log2 fold change,[7],-0.01
same,log2 fold change,[2],-0.084
same,log2 fold change,[11],0.078
same,log2 fold change,[3],-0.026
PIAS4 (UniProt Q8N2W9),log2 fold change,[4],-0.137
same,log2 fold change,[8],-0.101
same,log2 fold change,[5],0.222
same,log2 fold change,Nexturastat A,0.353
same,log2 fold change,[9],0.07
same,log2 fold change,[1],1.31
same,log2 fold change,volasertib,-0.406
same,log2 fold change,epoxomicin,0.11
same,log2 fold change,[2],-0.064
same,log2 fold change,[11],0.173
same,log2 fold change,[3],0.062
PRKCE (UniProt Q02156),log2 fold change,[12],0.041
same,log2 fold change,[8],-0.012
same,log2 fold change,[5],0.048
same,log2 fold change,Nexturastat A,-0.242
same,log2 fold change,vemurafenib,0.077
same,log2 fold change,[9],0.085
same,log2 fold change,[1],-0.02
same,log2 fold change,givinostat,-0.393 (active)
same,log2 fold change,barasertib,0.013
same,log2 fold change,[6],-0.051
same,log2 fold change,volasertib,-0.125
same,log2 fold change,[13],0.099
same,log2 fold change,epoxomicin,0.036
same,log2 fold change,[7],-0.054
same,log2 fold change,[2],-0.067
same,log2 fold change,[10],0.036
same,log2 fold change,rosiglitazone,0.068
same,log2 fold change,[11],-0.106
same,log2 fold change,[3],-0.16
PCF11 (UniProt O94913),log2 fold change,[4],0.045
same,log2 fold change,[8],0.019
same,log2 fold change,[5],-0.018
same,log2 fold change,vemurafenib,-0.058
same,log2 fold change,[9],0.006
same,log2 fold change,[1],-0.3
same,log2 fold change,barasertib,-0.168
same,log2 fold change,[6],-0.014
same,log2 fold change,volasertib,-0.114
same,log2 fold change,[2],0.038
same,log2 fold change,[10],-0.078
same,log2 fold change,rosiglitazone,0.314
same,log2 fold change,[3],-0.03
PRKD2 (UniProt M0R346),log2 fold change,[12],-0.011
same,log2 fold change,Nexturastat A,0.236
same,log2 fold change,barasertib,-0.337
same,log2 fold change,epoxomicin,-0.072
same,log2 fold change,[2],-0.025
same,log2 fold change,rosiglitazone,-0.026
same,log2 fold change,[3],-0.14
PCBP2 (UniProt F8VZX2),log2 fold change,[4],-0.14
same,log2 fold change,[5],0.005
same,log2 fold change,[1],-0.098
same,log2 fold change,givinostat,0.009
same,log2 fold change,barasertib,-0.173
same,log2 fold change,[13],0.075
same,log2 fold change,[7],0.073
same,log2 fold change,rosiglitazone,0.065
same,log2 fold change,[11],0.098
PCBP2 (UniProt F8VRH0),log2 fold change,[12],0.419
same,log2 fold change,[8],0.019
same,log2 fold change,[5],0.172
same,log2 fold change,Nexturastat A,0.136
same,log2 fold change,vemurafenib,-0.235
same,log2 fold change,[9],0.123
same,log2 fold change,[1],-0.199
same,log2 fold change,givinostat,0.04
same,log2 fold change,barasertib,-0.201
same,log2 fold change,[6],-0.005
same,log2 fold change,volasertib,-0.051
same,log2 fold change,[13],0.165
same,log2 fold change,epoxomicin,-0.252
same,log2 fold change,[7],0.043
same,log2 fold change,[2],-0.201
same,log2 fold change,[10],0.139
same,log2 fold change,rosiglitazone,-0.042
same,log2 fold change,[11],-0.306
same,log2 fold change,[3],-0.149
PAN2 (UniProt Q504Q3),log2 fold change,vemurafenib,-0.128
same,log2 fold change,barasertib,0.088
same,log2 fold change,[6],0.101
same,log2 fold change,[13],0.167
same,log2 fold change,[10],0.006
same,log2 fold change,rosiglitazone,0.181
same,log2 fold change,[11],0.143
PRKX (UniProt P51817),log2 fold change,[1],-0.103
same,log2 fold change,givinostat,0.036
same,log2 fold change,barasertib,0.126
same,log2 fold change,[7],-0.019
same,log2 fold change,rosiglitazone,0.191
PDE4DIP (UniProt E9PS60),log2 fold change,[5],0.013
same,log2 fold change,vemurafenib,-0.214
same,log2 fold change,givinostat,0.016
same,log2 fold change,[6],0.047
same,log2 fold change,[7],-0.072
same,log2 fold change,[10],0.095
PLCXD1 (UniProt Q9NUJ7),log2 fold change,[4],0.05
same,log2 fold change,barasertib,-0.003
same,log2 fold change,rosiglitazone,0.009
PHLDB1 isoform 2 (UniProt Q86UU1),log2 fold change,[4],0.01
same,log2 fold change,[8],0.047
same,log2 fold change,[5],0.047
same,log2 fold change,Nexturastat A,0.045
same,log2 fold change,vemurafenib,0.031
same,log2 fold change,[9],0.016
same,log2 fold change,[1],0.14
same,log2 fold change,givinostat,-0.012
same,log2 fold change,barasertib,0.117
same,log2 fold change,[6],-0.03
same,log2 fold change,volasertib,-0.222
same,log2 fold change,[13],-0.06
same,log2 fold change,epoxomicin,0.061
same,log2 fold change,[7],-0.02
same,log2 fold change,[2],-0.04
same,log2 fold change,[10],-0.034
same,log2 fold change,rosiglitazone,0.055
same,log2 fold change,[11],-0.022
same,log2 fold change,[3],-0.585 (active)
PRR14L (UniProt Q5THK1),log2 fold change,[8],-0.039
same,log2 fold change,vemurafenib,-0.62 (active)
same,log2 fold change,[9],-0.038
same,log2 fold change,volasertib,0.218
same,log2 fold change,[13],-0.088
same,log2 fold change,[2],0.006
same,log2 fold change,[10],-0.134
same,log2 fold change,[3],0.073
PMS2CL (UniProt Q68D20),log2 fold change,[4],0.089
same,log2 fold change,Nexturastat A,-0.109
same,log2 fold change,[1],0.129
same,log2 fold change,[13],-0.126
same,log2 fold change,epoxomicin,0.126
